The text below walks through data of PubChem BioAssay (NCATS).

Experiment [1] is described as follows: AP1 Signaling Pathway (AID 357).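 Also: ME-180 reporter cells stimulated with EGF at its EC50 level; % is scaled to controls: 0 for no effect and ±100 for the full control effect.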 To be noted: ME-180 AP-1-bla reporter, EGF-induced, beta-lactamase ratio, 5 h. An outline of the steps:
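Read-out was the 460nm/530nm emission ratio (excitation 405nm) after CCF4 loading for 2.5 hours at room temperature. Cells carried an AP-1-driven beta-lactamase reporter, were stimulated with EC50 EGF plus compound for 5 hours, and AC50 values came from titrations.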

The target in experiment [2] is Cytochrome P450 1A2 (Homo sapiens) (UniProt P05177). The experiment is described as follows: p450-cyp1a2 (AID 410; calls by dose curve; also: potency is read from the fitted curve at half-maximal effect;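 as to activity change, negative = inhibition: -100% = full effect of reference inhibitor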). To be noted: recombinant CYP1A2, luciferin-ME demethylation, luminescence; series mostly up to 57 µM. An outline of the steps: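 Read-out is luminescence from luciferin produced by CYP1A2 demethylation of Luciferin-ME (100uM, at Km). Detection reagent stopped the 60 min NADPH-dependent reaction; signals were normalized to 57 uM furafylline.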

Experiment [3] can be described thus: NFAT Signaling Pathway (AID 444).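 Also: carbachol stimulus at about its EC50 of 1 µM final; % is scaled to controls: 0 for no effect and ±100 for the full control effect.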 To be noted: Jurkat NFAT-bla M1, carbachol, beta-lactamase ratio, 5 h; at 38 µM (top of the series) unless noted. An outline of the steps:
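Jurkat cells with NFAT-driven β-lactamase reporter and co-expressed M1 receptor, stimulated with carbachol (final 1 uM, ~EC50), compound titration, 5 h at 37 °C. CCF4 loaded 1 h at RT; 460/530 nm ratio gave %activity and AC50.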

The nature of experiment [4]: Stat Signaling Pathway (AID 446).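 Also: ME-180 cervical cancer cells given 40 pM IL-6 alongside compound; SIE-controlled beta-lactamase reporter measured as 460/530 nm FRET emission ratio; % is scaled to controls: 0 for no effect and ±100 for the full control effect.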 To be noted: ME-180 (cervical carcinoma) SIE beta-lactamase reporter, IL-6 stimulated, 5 h. The essentials: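 Overnight-plated ME-180 cells bearing a STAT Inducible Element beta-lactamase reporter; 5 h co-exposure to compound and 40 pM IL-6; values normalized to 300 pM IL-6 and 125 nM JAK inhibitor controls.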
Experiment [5] has as its target Mitogen-activated protein kinase 10 (Mus musculus) (UniProt Q61831). Description: JNK3 AlphaScreen Assay (AID 530).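 Also: kinase came from lysate of stimulated human HepG2 cells.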 Also: potency is read from the fitted curve at half-maximal effect.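 As to activity change, negative = inhibition: signal reports phosphorylation of biotinylated GST-cJun 1-79 at Ser73 with 10 µM ATP; % is scaled to controls: 0 for no effect and ±100 for the full control effect.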 To be noted: JNK3 lysate, c-Jun phosphorylation; series mostly up to 57.1 µM. The essentials:
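HepG2 lysate (IL-1b/TNFa pre-activated) + biotin-GST-cJun 1-79 + anti-pSer73 cJun; cpd titration, 15 min RT; ATP 10 uM start; Tris pH 7.6, MgCl2, DTT, vanadate; beads in EDTA buffer; AlphaScreen.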

A short description of experiment [6]: Cell Viability - BJ (AID 421; calls by dose curve;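 also: potency is read from the fitted curve at half-maximal effect; cells exposed to compound for 40 hours at 37 °C before readout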). To be noted: BJ fibroblast viability, qHTS. An outline of the steps:
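Quantitative HTS: ATP depletion in BJ cells after 40 hr compound exposure in complete culture medium, detected with CellTiter-Glo; AC50 from standard Hill fits.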

Experiment [7] can be described thus: Cell Viability - Jurkat (AID 426;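 active = dose-dependent loss of cell ATP signal giving a full or clear fitted curve, ranked by lower potency value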; also: potency is read from the fitted curve at half-maximal effect). To be noted: qHTS. The essentials: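 Cytotoxicity was scored as loss of cellular ATP, measured by luciferase-based luminescence, in Jurkat clone E6-1 cells after 40 h compound treatment; tamoxifen and doxorubicin served as positive controls.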
(In general: qHTS replaces the single test concentration by a dilution series.)

Experiment [8] can be described thus: Cell Viability - Hek293 (AID 427;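 active = compounds whose dose-response curve shows a full or clear partial loss of cell viability, called from curve shape rather than a numeric limit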;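 also: potency is read from the fitted curve at half-maximal effect; cells exposed to compound for 40 hours at 37 °C before reading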). To be noted: qHTS. An outline of the steps: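 AC50 values derive from Hill-modelled concentration-response of ATP-based luminescence, normalized between DMSO-only and 100 uM tamoxifen controls. Cells were exposed in complete culture medium for 40 hr at 37 °C before detection.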
Experiment [9] can be described thus: Cell Viability - HepG2 (AID 433; calls by dose curve; also: potency is read from the fitted curve at half-maximal effect). To be noted: qHTS. An outline of the steps: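 HepG2 hepatocellular carcinoma cells (1500/well) were treated with compounds for 40 h at 37 °C in complete medium; intracellular ATP was read by CellTiter-Glo luminescence. Data were normalized to DMSO and 100 uM tamoxifen, and AC50 came from Hill fits.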
Experiment [10] in a line: Cell Viability - MRC5 (AID 434; calls by dose curve;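 also: potency is read from the fitted curve at half-maximal effect; potency reflects cytotoxicity seen as loss of intracellular ATP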). To be noted: MRC5 lung fibroblast viability, qHTS. An outline of the steps:
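ATP luminescence read-out (CellTiter-Glo, 20 min RT) after 40 hr, 37 °C compound exposure of 1500 MRC5 cells/well. Data normalized to DMSO (basal) and 100 uM tamoxifen (100% inhibition); AC50 from standard Hill equation.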

Experiment [11] can be described thus: Cell Viability - SK-N-SH (AID 435; calls by dose curve;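 also: potency is read from the fitted curve at half-maximal effect; compound exposure lasted 40 h at 37 °C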). To be noted: SK-N-SH neuroblastoma cell viability qHTS. The essentials:
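SK-N-SH human neuroblastoma cells (1500/well) were exposed to compounds in complete medium for 40 h at 37 °C, and intracellular ATP was then measured by CellTiter-Glo luminescence. AC50 was taken from Hill fits, normalized to DMSO and 100 uM tamoxifen.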

Experiment [12] addresses Glucocorticoid receptor (Homo sapiens) (UniProt P04150). Description: GR-GFP Redistribution (AID 450;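 active = compounds whose dose series gives a full or clear partial fitted curve of increased nuclear translocation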; also: potency is read from the fitted curve at half-maximal effect). To be noted: U2OS GR-GFP nuclear translocation, laser cytometry, 2 h.
A short description of experiment [13]: Cell Viability - N2a (AID 540; active = well fitted curve in the direction sought with a large enough effect; an effect the other way counts as inactive or inconclusive;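 also: plate controls were DMSO alone for no effect and tamoxifen control for full effect; nearly all actives have a fitted effect of over 45% in size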). To be noted: N2a mouse neuroblastoma cell viability; activity change, negative = cytotoxicity: at 92.2 µM (top of the series). The essentials: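 In this qHTS cytotoxicity screen, ATP-dependent luciferase luminescence reports viable N2a cells after a 40 hr compound exposure in complete culture medium. Potencies are AC50 values from standard Hill equation fits.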

Experiment [14] can be described thus: Cell Viability - NIH 3T3 (AID 541; active = well fitted curve in the direction sought with a large enough effect; an effect the other way counts as inactive or inconclusive;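 also: plate controls were DMSO alone for no effect and tamoxifen positive control for full effect; nearly all actives have a fitted effect of over 25% in size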). To be noted: NIH 3T3 cell viability, qHTS; activity change, negative = cytotoxicity: at 92.2 µM (top of the series). An outline of the steps: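 In this cytotoxicity screen, acute toxicity is scored as an ATP drop measured by CellTiter-Glo in NIH 3T3 fibroblasts following a 40 hr, 37 °C incubation with compound.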
A short description of experiment [15]: Cell Viability - HUV-EC-C (AID 542; active = well fitted curve in the direction sought with a large enough effect; an effect the other way counts as inactive or inconclusive; also: % is scaled to controls: 0 for no effect and ±100 for the full control effect; nearly all actives have a fitted effect of over 35% in size). To be noted: HUV-EC-C endothelial cell viability, qHTS; series mostly up to 92.2 µM. An outline of the steps:
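Concentration-dependent ATP loss in HUV-EC-C cells is the measure. Exposure lasts 40 hr at 37 °C; luminescence follows CellTiter-Glo addition, and Hill fits give AC50.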

Experiment [16] in a line: Cell Viability - H-4-II-E (AID 543; active = well fitted curve in the direction sought with a large enough effect; an effect the other way counts as inactive or inconclusive; also: % is scaled to controls: 0 for no effect and ±100 for the full control effect; nearly all actives have a fitted effect of over 35% in size). To be noted: H-4-II-E rat hepatoma viability; series mostly up to 92.2 µM. The essentials: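 AC50 from Hill-modelled qHTS concentration-response curves. H-4-II-E rat hepatoma cells in complete medium, 40 hr exposure at 37 °C, viability by CellTiter-Glo ATP luminescence.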
Experiment [17] is described as follows: Cell Viability - SH-SY5Y (AID 544; active = well fitted curve in the direction sought with a large enough effect; an effect the other way counts as inactive or inconclusive;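 also: 0% = DMSO alone and -100% = 100 µM tamoxifen; nearly all actives have a fitted effect of over 55% in size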). To be noted: SH-SY5Y neuroblastoma cell viability; viability change, negative = cytotoxic: at 92.2 µM (top of the series). The essentials: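 Quantitative HTS in SH-SY5Y neuroblastoma cells, 40 hr treatment at 37 °C, ATP content by luciferase luminescence; AC50 from Hill fits.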
A short description of experiment [18]: Cell Viability - Renal Proximal Tubule (AID 545; active = well fitted curve in the direction sought with a large enough effect; an effect the other way counts as inactive or inconclusive;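 also: 0% = DMSO only and -100% = 100 µM tamoxifen; nearly all actives have a fitted effect of over 40% in size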). To be noted: renal proximal tubule cells viability, primary cells of rat origin; activity change, negative = cytotoxicity: at 91.7 µM (top of the series). An outline of the steps: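 Primary rat renal proximal tubule cells (1000/well) were treated with compounds for 40 hr at 37 °C in complete medium. Intracellular ATP was measured by CellTiter-Glo luminescence, and AC50 values came from Hill-equation fits of concentration-response data.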

The target in experiment [19] is Glucocorticoid receptor (Homo sapiens) (UniProt P04150). The experiment is described as follows: GR-EFC Redistribution (AID 451; calls by dose curve; also: potency is read from the fitted curve at half-maximal effect). To be noted: CHO-K1 GR-EFC translocation, beta-gal luminescence, 2 h. An outline of the steps:
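CHO-K1 cells expressing nuclear EA and GR-ED fragments of b-gal; compounds titrated up to 46 uM final, 2 h at 37 C. GR nuclear translocation read as complemented b-gal luminescence after 1 h RT detection.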

Several values for one entry are separate records, joined by “and”; a condition that tells them apart may be missing. Identical values can stand only once. Values without a mark were called inactive. Inconclusive results are not listed. Activity calls are given as the source filed them. Unless noted, calls follow the shape of the dose curve; as a rule, active = well fitted curve in either direction with a large enough effect (not every such curve was filed as active); inconclusive = small, poorly fitted or top-dose-only effect, or another doubt; inactive = flat fitted curve, though single readings scatter.

Chain of Glucocorticoid receptor (Homo sapiens) (P04150 whole entry, looked up, the tested form may be a part): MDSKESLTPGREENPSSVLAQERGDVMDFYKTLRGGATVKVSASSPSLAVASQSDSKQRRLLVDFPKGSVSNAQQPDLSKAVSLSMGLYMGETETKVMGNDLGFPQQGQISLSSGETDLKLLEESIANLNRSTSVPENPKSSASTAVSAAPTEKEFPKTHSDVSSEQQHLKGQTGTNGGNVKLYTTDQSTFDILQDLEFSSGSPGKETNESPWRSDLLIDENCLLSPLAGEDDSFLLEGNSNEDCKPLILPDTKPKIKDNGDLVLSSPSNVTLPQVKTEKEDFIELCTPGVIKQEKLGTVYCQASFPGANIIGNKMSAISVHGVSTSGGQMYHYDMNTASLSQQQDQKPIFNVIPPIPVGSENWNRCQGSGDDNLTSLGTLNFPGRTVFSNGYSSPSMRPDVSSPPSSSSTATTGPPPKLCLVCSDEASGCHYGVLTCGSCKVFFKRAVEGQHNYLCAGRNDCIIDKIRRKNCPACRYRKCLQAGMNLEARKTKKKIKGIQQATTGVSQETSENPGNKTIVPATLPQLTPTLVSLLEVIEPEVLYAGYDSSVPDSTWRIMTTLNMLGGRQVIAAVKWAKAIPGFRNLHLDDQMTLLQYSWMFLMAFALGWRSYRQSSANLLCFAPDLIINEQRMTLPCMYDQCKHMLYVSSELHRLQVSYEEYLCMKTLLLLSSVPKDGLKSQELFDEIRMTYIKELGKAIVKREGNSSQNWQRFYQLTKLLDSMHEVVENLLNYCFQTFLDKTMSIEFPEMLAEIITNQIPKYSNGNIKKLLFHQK
Chain of Cytochrome P450 1A2 (Homo sapiens) (P05177 whole entry, looked up): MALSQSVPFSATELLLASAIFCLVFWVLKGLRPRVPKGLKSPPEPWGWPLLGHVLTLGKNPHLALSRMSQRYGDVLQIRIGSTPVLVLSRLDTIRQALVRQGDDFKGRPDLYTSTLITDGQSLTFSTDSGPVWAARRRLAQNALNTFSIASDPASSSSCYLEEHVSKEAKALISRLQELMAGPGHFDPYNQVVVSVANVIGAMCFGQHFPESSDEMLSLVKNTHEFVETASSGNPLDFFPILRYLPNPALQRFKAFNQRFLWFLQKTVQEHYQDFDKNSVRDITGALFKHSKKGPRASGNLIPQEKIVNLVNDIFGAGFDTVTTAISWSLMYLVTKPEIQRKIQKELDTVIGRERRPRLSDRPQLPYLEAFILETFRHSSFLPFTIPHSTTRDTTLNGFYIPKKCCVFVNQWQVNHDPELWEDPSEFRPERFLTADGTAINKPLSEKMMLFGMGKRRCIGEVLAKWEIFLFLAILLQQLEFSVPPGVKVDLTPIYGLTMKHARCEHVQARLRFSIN

As to `CNCC[C@H](Oc1ccc(C(F)(F)F)cc1)c1ccccc1`, the activity change, negative = inhibition is 21.4% in experiment [1] (at 17.2 µM (top of the series)); 29.8% and 23.7% in experiment [1] (at 38 µM (top of the series)); -28% and -21.6% and -27.9% in [3]. Further, the Potency in [2] is 20 µM (active) and 5.01 µM (active) and 31.6 µM (active). The activity, negative = inhibition is -1.77% in [4] (at 17.2 µM (top of the series)); -30.6% and 21.5% in experiment [4] (at 38 µM (top of the series)). The Potency result in [5] is “inactive”.

Take `Nc1ccc(O)c(C(=O)O)c1`: the activity change, negative = inhibition in experiment [1] (at 17.2 µM (top of the series)) is 12.5%. The Potency entry in experiment [2], in [5], in [13], in experiment [14], in experiment [15] and in [16] was “inactive” in each case. The Potency entry in experiment [17] was “inactive”. The Potency in [6], in experiment [7], in [8], in [9], in experiment [10] and in [11] was greater than 92 µM throughout. In addition, the Potency in experiment [12] is greater than 20.6 µM. Moreover, the activity, negative = inhibition in experiment [4] (at 17.2 µM (top of the series)) is -23.9%. Further, the activity change, negative = cytotoxicity in experiment [18] was 10.5%.

Consider `NCCCCCCCCCCN`, for which the values for the activity change, negative = inhibition in experiment [1] (at 38 µM (top of the series)) and in experiment [3] were 4.16% and 0.00398%, respectively. The Potency result in experiment [2] is “inactive”. For the same compound, in [4] (at 38 µM (top of the series)), the activity, negative = inhibition was -2.37%. Also, the Potency in [12] was greater than 46 µM.

`CN1CCc2cc(NC(=O)Nc3cccnc3)ccc21`: the activity change, negative = inhibition in [1] (at 38 µM (top of the series)) was -1.43%; in [3] it was 4.73%. In addition, the Potency in experiment [2] was 0.0794 µM (active); in experiment [12] it was greater than 46 µM; in experiment [19] it was greater than 46 µM. Moreover, in experiment [4] (at 38 µM (top of the series)), the activity, negative = inhibition was 4.31%. Further, the Potency entry in experiment [5] was “inactive”.

With `O=C1NC(O)=NC1(c1ccccc1)c1ccccc1`, the activity change, negative = inhibition in [1] (at 38 µM (top of the series)) was 1.51%; in experiment [3] it was -13.5%. For the same compound, the Potency entry in [2] is “inactive”. Besides, in experiment [4] (at 38 µM (top of the series)), the activity, negative = inhibition was -6.76%. Besides, the Potency in experiment [12] was greater than 46 µM.

Regarding `NO`, the activity change, negative = inhibition in [1] (at 38 µM (top of the series)) is 6.61%; in experiment [3], -5.23%. In addition, the Potency result in [2] and in [5] was “inactive” each time. Moreover, the activity, negative = inhibition in [4] (at 38 µM (top of the series)) is 11.6%.

For the compound `Cc1c(Nc2ncccc2C(=O)O)cccc1C(F)(F)F`, the activity change, negative = inhibition is -17.9% in experiment [1] (at 17.2 µM (top of the series)) and -13.1% [at 17.2 µM] in experiment [3]. In [2], the Potency is 12.6 µM (active). In experiment [4] (at 17.2 µM (top of the series)), the activity, negative = inhibition was -19.6%. Moreover, the Potency result in experiment [5] was “inactive”.

On to `O=c1[nH]c2ccccc2n1CCCN1CCN(C(c2ccccc2)c2ccccc2)CC1`, for which the figures for the activity change, negative = inhibition in experiment [1] (at 17.2 µM (top of the series)) and in [1] (at 38 µM (top of the series)) were -6.95% and -17.6%, respectively. The Potency in experiment [2] is 25.1 µM (active); in experiment [12], > 46 µM and > 20.6 µM. Moreover, the activity, negative = inhibition in [4] (at 17.2 µM (top of the series)) was -2.06%.

Turning to `N#C/C(=C\c1ccc(O)c(O)c1)C(=O)NCCCc1ccccc1`, the activity change, negative = inhibition in experiment [1] (at 17.2 µM (top of the series)) was -12.8%. Further, the Potency in experiment [2] was 12.6 µM (active); in experiment [12] it was > 46 µM and > 20.6 µM; in [5], 10 µM (active). The activity, negative = inhibition in experiment [4] (at 17.2 µM (top of the series)) is -22.9%; in experiment [4] (at 38 µM (top of the series)), -10.2%.
